Several values for one entry are separate records, joined by “and”; a condition that tells them apart may be missing. Identical values can stand only once. Records with an inconclusive call do not appear. A call without a number means that no potency is given here. More than one record can exist for a structure, and the calls need not agree. Activity calls are given as the source filed them. Unless noted, calls follow the shape of the dose curve; as a rule, active = well fitted curve in the direction sought with a large enough effect in the repeat runs; inconclusive = weak or mixed curves; inactive = no such curve, though single readings can be large; an effect the other way counts as inactive or inconclusive.
Columns and labels:
[1] = qHTS assay to identify small molecule antagonists of the estrogen related receptor (ERR) signaling pathway from Tox21 library - cell viability counter screen (AID 1224834); also: nearly all actives have a fitted effect of over 30% in size; also: potency is read from the fitted curve at half-maximal effect
Outline: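 In this quantitative HTS format, ERR cells receive compounds in DMSO and are incubated for 17.5 h at 37 C. Live-cell protease activity is then detected with CellTiter-Fluor.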

[2] = target: Luciferin 4-monooxygenase (Photinus pyralis) (UniProt P08659); assay: qHTS assay to identify small molecule inhibitors of firefly luciferase (AID 1224835); also: nearly all actives have a fitted effect of over 25% in size; also: potency is read from the fitted curve at half-maximal effect
Outline: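 Biochemical qHTS: compounds run as interplate titrations against purified firefly enzyme, with D-luciferin and ATP each at its KM concentration. Light output recorded by CCD imaging.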

[3] = qHTS assay to identify small molecule agonists of the constitutive androstane receptor (CAR) signaling pathway - cell viability counter screen (AID 1224836); also: nearly all actives have a fitted effect of over 45% in size; also: potency is read from the fitted curve at half-maximal effect
Outline: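 Cell viability multiplexed with the CAR agonist screen: CellTiter-Fluor fluorescence after 23 hr at 37 C. HepG2-CYP2B6-hCAR cells got compounds at 15 concentrations with PK11195 at 0.75 uM final.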

[4] = qHTS assay to identify small molecule antagonists of the constitutive androstane receptor (CAR) signaling pathway - cell viability counter screen (AID 1224837); also: nearly all actives have a fitted effect of over 45% in size; also: potency is read from the fitted curve at half-maximal effect
Outline: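 In quantitative HTS format, compounds at 15 concentrations were applied to HepG2 cells double-transfected with hCAR and CYP2B6-2.2kb under 50 nM CITCO stimulation; live-cell protease activity was read after 23 hr via CellTiter-Fluor.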

[5] = target: Nuclear receptor subfamily 1 group I member 3 (Homo sapiens) (UniProt Q14994); assay: qHTS assay to identify small molecule agonists of the constitutive androstane receptor (CAR) signaling pathway (AID 1224839); also: nearly all actives have a fitted effect of over 15% in size; also: potency is read from the fitted curve at half-maximal effect
Outline: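 Luminescent ONE-Glo read-out after 24 hr, 37 C exposure of double-stable HepG2-CYP2B6-hCAR reporter cells to a 15-point compound series, in the presence of 0.75 uM PK11195 (final).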

[6] = qHTS assay to identify small molecule antagonists of the estrogen related receptor signaling pathway with the pleiotropic PPARgamma coactivator (PGC) from Tox21 10K library - cell viability counter screen (AID 1224840; active = well fitted cell-killing curve with a large enough effect in the repeat runs, not every such curve was filed as active; also: nearly all actives have a fitted effect of over 40% in size; also: potency is read from the fitted curve at half-maximal effect)
Outline: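 Viability counter screen, PGC/ERR cells: 17.5 h compound exposure at 37 C, CellTiter-Fluor fluorescence endpoint.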

[7] = qHTS assay to identify small molecule antagonists of the estrogen related receptor signaling pathway with the pleiotropic PPARgamma coactivator (PGC) from Tox21 10K library (AID 1224841; call rule not given here; also: actives are mostly falling curves and most rising ones were filed inactive; nearly all actives have a fitted effect of over 50% in size; also: potency is read from the fitted curve at half-maximal effect)
Outline: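 In the PGC/ERR line, DMSO solutions of test chemicals are pin-delivered to 2,000 cells/well six hours after dispensing. Following eighteen hours' incubation, One-Glo reagent is added and luminescence recorded.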

[8] = qHTS assay to identify small molecule agonists of the estrogen related receptor signaling pathway with the pleiotropic PPARgamma coactivator (PGC) from Tox21 10K library (AID 1224842); also: nearly all actives have a fitted effect of over 15% in size; also: potency is read from the fitted curve at half-maximal effect
Outline: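 PGC/ERR reporter cell line, 2,000 cells per well, incubated 6 h at 37 C before 23 nL compound in DMSO was added. After 18 h at 37 C, One-Glo luminescence read following 30 min at room temperature.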

[9] = target: Thyrotropin receptor (Homo sapiens) (UniProt P16473); assay: qHTS assay to identify small molecule agonists of the thyroid stimulating hormone receptor (TSHR) signaling pathway (AID 1224843; calls by dose curve; also: nearly all actives have a fitted effect of over 45% in size; also: potency is read from the fitted curve at half-maximal effect)
Outline: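 HEK293/TSHR, 800 cells/well; cpd 30 min RT; add cAMP-d2 + anti-cAMP-cryptate, 1 h RT; fluorescence read on plate reader. 15-pt titration, n=3.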

[10] = target: Nuclear receptor subfamily 1 group I member 3 (Homo sapiens) (UniProt Q14994); assay: qHTS assay to identify small molecule antagonists of the constitutive androstane receptor (CAR) signaling pathway (AID 1224838); also: nearly all actives have a fitted effect of over 40% in size
Outline: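 CITCO-stimulated (50 nM final) HepG2 cells stably transfected with hCAR and CYP2B6-2.2kb luciferase were exposed to compounds at 15 concentrations for 24 h at 37 C/5% CO2. A luciferase reagent was added and luminescence recorded after 30 min.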

Chain of Luciferin 4-monooxygenase (Photinus pyralis) (P08659 whole entry, looked up): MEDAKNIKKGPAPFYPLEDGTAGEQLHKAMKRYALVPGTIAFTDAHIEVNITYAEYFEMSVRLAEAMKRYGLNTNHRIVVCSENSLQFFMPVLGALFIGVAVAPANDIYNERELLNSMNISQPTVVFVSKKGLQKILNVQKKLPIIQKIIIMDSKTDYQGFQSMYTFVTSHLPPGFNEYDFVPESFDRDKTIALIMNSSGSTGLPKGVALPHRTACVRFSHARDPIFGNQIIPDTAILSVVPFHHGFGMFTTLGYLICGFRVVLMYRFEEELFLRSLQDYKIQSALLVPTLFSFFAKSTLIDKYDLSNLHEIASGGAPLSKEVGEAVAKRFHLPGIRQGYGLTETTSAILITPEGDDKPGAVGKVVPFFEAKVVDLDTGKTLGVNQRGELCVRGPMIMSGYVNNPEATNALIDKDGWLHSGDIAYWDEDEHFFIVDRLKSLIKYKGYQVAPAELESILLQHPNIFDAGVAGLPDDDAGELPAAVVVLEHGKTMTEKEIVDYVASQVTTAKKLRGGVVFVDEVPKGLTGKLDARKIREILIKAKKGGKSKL
Chain of Nuclear receptor subfamily 1 group I member 3 (Homo sapiens) (Q14994 whole entry, looked up): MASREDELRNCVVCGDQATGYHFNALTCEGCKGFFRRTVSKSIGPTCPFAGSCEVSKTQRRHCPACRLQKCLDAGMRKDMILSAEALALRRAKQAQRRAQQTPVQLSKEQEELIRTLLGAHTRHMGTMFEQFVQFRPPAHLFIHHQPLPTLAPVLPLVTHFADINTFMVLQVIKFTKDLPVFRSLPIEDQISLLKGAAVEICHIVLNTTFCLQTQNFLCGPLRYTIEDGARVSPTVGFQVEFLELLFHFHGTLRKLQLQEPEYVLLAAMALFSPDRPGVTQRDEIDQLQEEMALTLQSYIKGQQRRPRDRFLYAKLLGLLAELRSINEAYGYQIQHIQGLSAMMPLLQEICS
Chain of Thyrotropin receptor (Homo sapiens) (P16473 whole entry, looked up): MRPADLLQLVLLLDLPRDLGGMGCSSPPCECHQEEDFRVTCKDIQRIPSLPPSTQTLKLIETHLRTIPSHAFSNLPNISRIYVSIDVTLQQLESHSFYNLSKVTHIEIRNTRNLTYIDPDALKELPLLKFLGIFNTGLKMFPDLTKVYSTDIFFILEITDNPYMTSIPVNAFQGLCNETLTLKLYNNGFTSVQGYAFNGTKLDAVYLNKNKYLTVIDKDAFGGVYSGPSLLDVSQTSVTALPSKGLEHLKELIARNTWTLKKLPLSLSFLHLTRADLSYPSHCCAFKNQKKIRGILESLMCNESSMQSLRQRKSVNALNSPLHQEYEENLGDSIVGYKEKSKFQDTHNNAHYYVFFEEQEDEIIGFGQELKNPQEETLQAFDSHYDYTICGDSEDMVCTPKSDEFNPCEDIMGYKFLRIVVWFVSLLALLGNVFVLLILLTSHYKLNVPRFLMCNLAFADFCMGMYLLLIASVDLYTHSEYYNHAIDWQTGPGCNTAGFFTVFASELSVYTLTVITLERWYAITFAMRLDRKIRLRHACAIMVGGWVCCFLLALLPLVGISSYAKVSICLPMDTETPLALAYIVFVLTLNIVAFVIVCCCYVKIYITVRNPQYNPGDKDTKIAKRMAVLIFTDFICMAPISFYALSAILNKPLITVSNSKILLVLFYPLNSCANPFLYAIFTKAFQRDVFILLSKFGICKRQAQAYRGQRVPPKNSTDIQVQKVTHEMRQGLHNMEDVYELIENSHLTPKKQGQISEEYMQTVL

Cc1c([N+](=O)[O-])cc2c(c1[N+](=O)[O-])C(C)(C)CC2(C)C
Potency [1]: inactive
Potency [2]: inactive
Potency [3]: inactive
Potency [4]: inactive
Potency [5]: 12.2 µM (active)
Potency [6]: inactive
Potency [7]: 30.6 µM (active)
Potency [8]: inactive
Potency [9]: 48.6 µM (active)

Cc1c([N+](=O)[O-])c(C)c([N+](=O)[O-])c(C(C)(C)C)c1[N+](=O)[O-]
Potency [1]: inactive
Potency [2]: inactive
Potency [3]: inactive
Potency [4]: inactive
Potency [5]: 34.4 µM (active)
Potency [6]: inactive
Potency [7]: inactive
Potency [8]: inactive

CC(C)C(Nc1ccc(C(F)(F)F)cc1Cl)C(=O)OC(C#N)c1cccc(Oc2ccccc2)c1 (stereo not drawn)
Potency [1]: inactive
Potency [2]: inactive
Potency [3]: inactive
Potency [4]: inactive
Potency [10]: inactive
Potency [6]: inactive

CCCC[N+]1(C)CCCC1 (tested in a mixture with another compound)
Potency [1]: inactive
Potency [2]: inactive
Potency [3]: inactive
Potency [4]: inactive
Potency [6]: inactive

CC1CCCC1
Potency [1]: inactive
Potency [2]: inactive
Potency [3]: inactive
Potency [4]: inactive
Potency [10]: inactive
Potency [5]: inactive
Potency [6]: inactive
Potency [9]: inactive

O=c1[nH]c(Cl)c(Cl)cc1Cl
Potency [1]: inactive
Potency [2]: inactive
Potency [3]: inactive
Potency [4]: inactive
Potency [5]: inactive
Potency [6]: inactive
Potency [8]: inactive
Potency [9]: inactive

ClC(Cl)C(Cl)(Cl)Cl
Potency [1]: inactive
Potency [2]: inactive
Potency [3]: inactive
Potency [4]: inactive
Potency [6]: inactive

CCC[CH2][Sn]([CH2]CCC)([O]C(C)=O)[O]C(C)=O
Potency [1]: 0.138 µM (active)
Potency [2]: inactive
Potency [3]: 0.437 µM (active)
Potency [4]: 437 nM (active)
Potency [6]: 0.138 µM (active)
Potency [7]: 0.0347 µM (active)
Potency [8]: inactive
Potency [9]: inactive

CCOC(=O)Cc1ccccc1
Potency [1]: inactive
Potency [2]: inactive
Potency [3]: inactive
Potency [10]: inactive
Potency [5]: inactive
Potency [6]: inactive

[F][Sn]([c]1ccccc1)([c]1ccccc1)[c]1ccccc1
Potency [1]: 1.09 µM (active)
Potency [2]: 5.03 µM (active)
Potency [3]: 1.09 µM (active)
Potency [4]: 1090 nM (active)
Potency [6]: 0.611 µM (active)
Potency [8]: inactive

Cc1ccc2cc3c(ccc4ccccc43)c3c2c1CC3
Potency [1]: inactive
Potency [2]: 11.3 µM (active)
Potency [3]: inactive
Potency [5]: inactive
Potency [6]: inactive
Potency [9]: inactive

COc1ccc2[nH]cc(CCN(C(C)C)C(C)C)c2c1
Potency [1]: inactive
Potency [2]: inactive
Potency [3]: inactive
Potency [5]: inactive
Potency [6]: inactive

CCCN
Potency [1]: inactive
Potency [2]: inactive
Potency [3]: inactive
Potency [4]: inactive
Potency [6]: inactive
Potency [9]: inactive

CCC(C)Nc1c([N+](=O)[O-])cc(C(C)(C)C)cc1[N+](=O)[O-] (stereo not drawn)
Potency [1]: inactive
Potency [2]: 71 µM (active)
Potency [3]: inactive
Potency [4]: inactive
Potency [6]: inactive
Potency [7]: inactive
Potency [8]: inactive

CC(=O)[O][Pb]([c]1ccccc1)([c]1ccccc1)[c]1ccccc1
Potency [1]: 2.73 µM (active)
Potency [2]: 22.4 µM (active)
Potency [3]: 5.45 µM (active)
Potency [5]: inactive
Potency [6]: 3.06 µM (active)
Potency [7]: 6.86 µM (active)
Potency [8]: inactive

CC(C)=CC1C(C(=O)OC(C#N)c2cccc(Oc3ccccc3)c2)C1(C)C (stereo not drawn)
Potency [1]: inactive
Potency [2]: inactive
Potency [3]: inactive
Potency [4]: inactive
Potency [6]: inactive
Potency [7]: inactive
Potency [8]: inactive

Brc1ccc(Oc2ccc(Br)cc2Br)c(Br)c1
Potency [1]: inactive
Potency [2]: 35.6 µM (active)
Potency [3]: inactive
Potency [10]: inactive
Potency [5]: 54.5 µM (active)
Potency [6]: inactive
Potency [7]: inactive

COC(=O)c1ccccc1S(=O)(=O)NC(=O)Nc1nc(C)nc(OC)n1
Potency [1]: inactive
Potency [2]: inactive
Potency [3]: inactive
Potency [4]: inactive
Potency [6]: inactive
Potency [9]: inactive

ClC1(Cl)C2(Cl)C3(Cl)C4(Cl)C(Cl)(Cl)C5(Cl)C3(Cl)C1(Cl)C5(Cl)C24Cl (stereo not drawn)
Potency [1]: inactive
Potency [2]: inactive
Potency [3]: inactive
Potency [4]: inactive
Potency [6]: inactive
Potency [7]: inactive
Potency [8]: inactive
Potency [9]: inactive

COC(=O)/C=C(\C)OP(=O)(OC)OC
Potency [1]: inactive
Potency [2]: inactive
Potency [3]: inactive
Potency [10]: inactive
Potency [5]: inactive
Potency [6]: inactive
Potency [8]: inactive
Potency [9]: inactive

Nc1cc(Cl)ccc1Cl
Potency [1]: inactive
Potency [2]: inactive
Potency [3]: inactive
Potency [5]: inactive
Potency [6]: inactive
Potency [7]: inactive
Potency [8]: inactive
Potency [9]: inactive

Oc1cc(Cl)cc(Cl)c1
Potency [1]: inactive
Potency [2]: inactive
Potency [3]: inactive
Potency [4]: inactive
Potency [6]: inactive
Potency [8]: inactive

c1ccc(N=NNc2ccccc2)cc1
Potency [1]: 39.9 µM (active) and 27.3 µM (active)
Potency [2]: 6.54 µM (active) and 6.33 µM (active)
Potency [3]: inactive
Potency [5]: 28.3 µM (active) and 27.3 µM (active)
Potency [6]: inactive
Potency [7]: inactive
Potency [8]: 25.2 µM (active) and inactive
Potency [9]: inactive

ClC1=C(Cl)[C@]2(Cl)[C@@H]3[C@H]4C[C@H]([C@@H]5O[C@H]45)[C@@H]3[C@@]1(Cl)C2(Cl)Cl
Potency [1]: inactive
Potency [2]: inactive
Potency [3]: inactive
Potency [4]: inactive
Potency [6]: inactive
Potency [8]: inactive

O=C(O)CCCCCCNC1c2ccccc2CCc2ccccc21
Potency [1]: inactive
Potency [2]: inactive
Potency [3]: inactive
Potency [4]: inactive
Potency [6]: inactive
Potency [9]: inactive

[O]=[Cr](=[O])([OH])[O][Cr](=[O])(=[O])[OH]
Potency [1]: 13.8 µM (active) and 24.3 µM (active)
Potency [2]: inactive
Potency [3]: 15.5 µM (active) and 15.3 µM (active)
Potency [4]: 11 µM (active) and 9.67 µM (active)
Potency [6]: 3.85 µM (active)
Potency [9]: inactive

Cc1cnc2c(C(=O)O)c(Cl)ccc2c1
Potency [1]: inactive
Potency [2]: inactive
Potency [3]: inactive
Potency [4]: inactive
Potency [6]: inactive
Potency [7]: inactive
Potency [8]: inactive

CC1CN1 (stereo not drawn)
Potency [1]: inactive
Potency [2]: inactive
Potency [3]: inactive
Potency [5]: inactive
Potency [6]: inactive

From PubChem BioAssay (Tox21)
